Measurements published in PubChem BioAssay AID1445 (SRMLSC, 2008).
Among all 220,000 compounds or so, about 910 (0.41%) were called active.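 How the source made its calls: active means primary inhibition above the hit cutoff, then over 50% inhibition at one or more dose response concentrations (cut at about 23% in these data, passing the limit was not always enough); inconclusive means conflicting primary data, or primary hits not chosen for dose response; inactive means low primary inhibition, or under 50% at every dose.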 For the sample, actives were picked, then their nearest neighbours and some compounds at random. Results with a measured potency or affinity are listed apart.

molecular target: Aminopeptidase N (Plasmodium falciparum (isolate 3D7)) (UniProt O96935); assay: malaria alanyl aminopeptidase activity blockers – biochemical, fluorogenic H-Leu-NHMec substrate, 1536-well (AID 1445); conditions: recombinant M1AAP, H-Leu-NHMec fluorogenic kinetic assay; at 30 µM, active compounds read high unless noted;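 further: plate controls were DMSO full reaction for no effect and no enzyme background for full effect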
Sequence (O96935 whole entry, looked up): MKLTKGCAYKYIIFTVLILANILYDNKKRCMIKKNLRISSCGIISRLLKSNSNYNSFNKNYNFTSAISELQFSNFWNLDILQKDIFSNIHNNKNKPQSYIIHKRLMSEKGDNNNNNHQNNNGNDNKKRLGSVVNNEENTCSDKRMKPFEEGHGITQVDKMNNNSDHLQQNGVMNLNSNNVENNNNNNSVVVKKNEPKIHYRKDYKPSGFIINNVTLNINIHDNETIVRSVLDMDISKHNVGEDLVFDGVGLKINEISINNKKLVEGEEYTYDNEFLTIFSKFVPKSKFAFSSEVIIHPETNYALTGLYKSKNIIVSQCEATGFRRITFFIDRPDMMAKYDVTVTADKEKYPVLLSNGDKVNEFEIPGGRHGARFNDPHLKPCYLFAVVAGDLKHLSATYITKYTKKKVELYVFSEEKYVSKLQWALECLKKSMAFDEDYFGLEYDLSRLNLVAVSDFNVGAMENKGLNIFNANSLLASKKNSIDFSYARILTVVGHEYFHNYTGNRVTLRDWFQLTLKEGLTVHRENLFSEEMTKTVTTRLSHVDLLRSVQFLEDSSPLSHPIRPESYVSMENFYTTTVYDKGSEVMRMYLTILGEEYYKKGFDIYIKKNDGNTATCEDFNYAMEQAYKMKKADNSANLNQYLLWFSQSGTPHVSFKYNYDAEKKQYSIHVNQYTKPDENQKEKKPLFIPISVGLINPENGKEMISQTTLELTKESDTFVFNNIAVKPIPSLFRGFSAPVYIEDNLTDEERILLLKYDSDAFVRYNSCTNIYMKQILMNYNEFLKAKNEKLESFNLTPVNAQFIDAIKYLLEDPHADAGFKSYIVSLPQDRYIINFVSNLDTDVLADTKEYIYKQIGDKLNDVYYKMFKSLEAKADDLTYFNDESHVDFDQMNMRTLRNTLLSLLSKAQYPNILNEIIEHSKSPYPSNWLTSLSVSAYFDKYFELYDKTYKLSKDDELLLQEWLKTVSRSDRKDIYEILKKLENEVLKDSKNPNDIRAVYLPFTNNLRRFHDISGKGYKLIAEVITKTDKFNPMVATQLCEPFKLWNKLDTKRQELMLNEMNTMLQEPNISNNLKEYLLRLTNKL

inhibition, active:
Cc1ccc(NC(=O)CSc2nnc(-c3ccco3)c(-c3ccco3)n2)cc1 25%
N#CC1=C(N)C2=C(N3CCCCC3)CCCC2C1(C#N)C#N (stereo not given) 27.6%

inhibition, inactive:
O=C(NN1C(=O)c2ccccc2NC1c1ccccn1)c1ccc([N+](=O)[O-])cc1 (stereo not given) 2.53%
COC(=O)c1cc(NS(=O)(=O)c2ccc3c(c2)CCC(=O)N3)cc(C(=O)OC)c1 8.87%
COC(=O)N1CCCc2cc(C)ccc21 -4.46%
Cc1cccc(/C=N/NC(=O)c2cc(-c3cccnc3)nc3ccccc23)c1 5.37%
FC(F)(F)c1cc(-c2cccs2)nc2ncnn12 14.3%
COC(=O)c1cc2c(ccn2-c2ccc(F)cc2)n1CC(=O)OC(C)C 1.89%
CC(/C=C1\SC(=S)N(NC(=O)c2ccc(O)cc2)C1=O)=C\c1ccccc1 4.4%
Cc1nn2c(N3CCCC3)c3c(nc2c1-c1ccccc1)CCC3 7%
Nc1c(C(=O)O)ccc2c1C(=O)c1ccccc1C2=O 4.92%
C/C(=N\NC(=O)CCn1nnc2ccccc21)c1cccs1 0%
Cc1ccc(OCC(=O)Nc2ccccc2-c2ccccc2NC(=O)COc2ccc(C)cc2)cc1 3.53%
Cc1ccc(C(=O)Nc2nc(=O)n(C(=O)c3ccccc3C)s2)cc1 4.83%
COc1ccc(NC(=O)C2CCN(S(C)(=O)=O)CC2)cc1Cl 4.6%
CCOC(=O)N1CCN(c2c(N3CCN(c4cccc(C(F)(F)F)c4)CC3)c(=O)c2=O)CC1 4.51%
COc1ccc(-c2cc(C(=O)NCc3ccccc3)no2)cc1OC -1.3%
Cc1ccc(NC(=O)NC2=NN(c3ccccc3)C(=O)/C2=C2/CCCN2C)cc1 8.56%
Cc1occc1C(=O)N/N=C/c1ccccn1 3.01%
O=C(O)c1ccccc1-c1ccc(/C=C/c2cc(C(F)(F)F)[nH]c(=O)n2)o1 15.6%
C=CCN=C1S/C(=C\c2ccc(Cl)cc2)C(=O)N1CC=C 3.89%
COc1ccccc1NS(=O)(=O)c1cccc(N2CC(O)=C(c3ccccc3)C2=N)c1 9.55%
Cc1ccc(S(=O)(=O)N2CCCC2C(=O)Nc2ccc(O)cc2)cc1 (stereo not given) 7.62%
CCOc1ccc(C(=O)NC(=S)Nc2cccnc2)cc1[N+](=O)[O-] 6.68%
CSc1nnc2c3cc(C)ccc3n(Cc3ccccc3)c2n1 1.58%
Cc1nc(COC(=O)c2ccc(CO)cc2)cs1 4.37%
COC(=O)c1cc(O)c(O)c(O)c1 6.36%
O=C1OC(c2cccs2)=N/C1=C/c1ccc(-c2cccc(C(=O)O)c2)o1 10.5%
C=C(C)c1cccc(C(C)(C)NC(=O)Nc2ccc(Cl)cn2)c1 6.48%
O=C1C2CC=C(Cl)CC2C(=O)N1CCN1CCOCC1 (stereo not given) 2.4%
CCCCC1(C)OC(=O)C(=Cc2ccc(-c3ccc(Cl)c(C(=O)O)c3)o2)C(=O)O1 (stereo not given) 9.08%
COc1ccc(CC(=O)n2[nH]c(=O)cc(C)c2=O)cc1OC 8.27%
Cc1ccc2oc(=O)n(Cc3ccccc3OC(C)C)c2c1 1.91%
O=C(COC(=O)c1ccc(NS(=O)(=O)c2cccs2)cc1O)Nc1nc2ccccc2s1 8.12%
CC12CC(NC(=O)N1CCc1ccccc1)c1ccccc1O2 (stereo not given) 4.6%
CCOC(=O)c1ccc(NC(=S)NCCCN2CCOCC2)cc1 -1.32%
CC1=CC(c2ccccc2)n2nc(NS(=O)(=O)c3ccc(C)cc3)nc2N1 (stereo not given) 9.04%
CCC1=NN2C(=N)/C(=C/c3cc(C)n(Cc4ccccc4)c3C)C(=O)N=C2S1 1.28%
COCCN(C(=O)CN1CCN(S(=O)(=O)c2ccc(F)cc2)CC1)c1c(N)n(Cc2ccccc2)c(=O)[nH]c1=O 7.35%
COc1ccc(C2NC(=S)NC(C)=C2C(=O)N2CCOCC2)cc1 (stereo not given) 0.92%
CCOc1cc(/C=N\NC(=O)c2ccc(C)nc2)cc([N+](=O)[O-])c1O 19.1%
COc1ccccc1N(C)S(=O)(=O)c1ccc(C(=O)OCC(=O)Nc2cc(C)on2)cc1 -7.23%
N#C/C(=C\c1cn[nH]c1-c1ccccc1)C(=O)NC1CCCCCC1 9.74%
CCn1c(O)c(N=NC(=O)Cn2ccc(C(F)(F)F)n2)c2ccccc21 5.05%
O=[N+]([O-])c1ccc(O)c(NC(=S)Nc2ccccc2)c1 -0.91%
